Growth data for 8 molecules are collected here from PubChem BioAssay (NCI).

Experiment in all cases: NCI-60 one-dose screen, 48 h (100 = growth as untreated, 0 = no growth, -100 = all killed)
Conditions in all cases: 10 µM unless noted

Experiment [1] deals with NCI-H23 lung.
For experiment [2], the system named is NCI-H460 lung.
Experiment [3] deals with 786-0 renal.
Experiment [4] concerns DU-145 prostate.
For experiment [5], the system named is MDA-MB-231 breast.
Experiment [6] deals with SF-268 CNS.
The subject of experiment [7] is SF-539 CNS.
The test system of experiment [8] is M14 melanoma.
The subject of experiment [9] is SNB-75 CNS.
The subject of experiment [10] is PC-3 prostate.
In experiment [11] the test system is UACC-62 melanoma.
The subject of experiment [12] is SK-MEL-28 melanoma.
In experiment [13] the test system is ACHN renal.
The subject of experiment [14] is OVCAR-5 ovarian.
Experiment [15] concerns OVCAR-3 ovarian.
The test system of experiment [16] is NCI/ADR-RES ovarian.
Experiment [17] has as its system SW-620 colon.
The test system of experiment [18] is MCF7 breast.
For experiment [19], the system named is HCT-116 colon.
Experiment [20] deals with KM12 colon.

This is part of a sample that, as a whole, favours compounds with a hit. Of some 83,000 tested, about 20% had one in any assay.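 Single-concentration screen, 48 h exposure, 96-well plates. Endpoint: percent growth. Below 10 = active.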 Unmarked numbers belong to inactive results. The source made the active and inactive calls.

For the molecule `CCOc1cc(/C=N\Nc2nnc(C)n2N)c(C)cc1N(CCCl)CCCl`, the growth in experiment [1] was -20.2% (active); in [2] it was 4.94% (active); in experiment [3] it was 13.1%; in [4], 27.8%; in experiment [5], 38.2%; in experiment [6], 28.2%. Further, the growth was 34.5% in experiment [7]; 13.8% in [8]; 24.1% in experiment [9]; 7.23% (active) in experiment [10]; -1.59% (active) in experiment [11]; 37.4% in experiment [12]. Also, the growth was 21.6% in experiment [13]; 52.6% in experiment [14]; 4.15% (active) in experiment [15]; 10.7% in experiment [16]; 10.4% in [17]; 9.29% (active) in [18]. Further, the results for the growth in [19] and in experiment [20] were 12% and 13.8%, respectively.

For the molecule `CCOc1c(Cl)cc(CNC(C)C(O)c2ccccc2)cc1OC` (stereo not drawn), the growth in experiment [1] was 80.4%; in experiment [2], 75.1%; in experiment [3], 89.1%; in [4], 57%; in experiment [5] it was 59.9%; in [6], 66.8%. Further, the growth in experiment [7] was 82.8%; in experiment [8] it was 57.4%; in experiment [9], -15.5% (active); in experiment [10], 57.2%; in [11], 63.2%; in experiment [12], 41.5%. For the same molecule, the growth in experiment [13] is 76.8%; in [14] it was 103%; in experiment [15] it was 67.4%; in [16] it was 50.9%; in [17], 43.4%; in [18] it was 42.9%. The growth is 59.2% in experiment [19] and 55.3% in experiment [20].

Take `Cc1cccc(N=C2c3cc([N+](=O)[O-])ccc3-c3c2cc([N+](=O)[O-])cc3[N+](=O)[O-])c1`: the growth was 56.5% in experiment [1]; 33.5% in experiment [2]; 60% in experiment [3]; 88% in experiment [4]; 60.2% in experiment [5]; 58.7% in [6]. In addition, the growth in [7] was 97.7%; in experiment [8], 69.4%; in experiment [9], 84.4%; in experiment [10], 16.8%; in experiment [11] it was 77.5%; in [12], 97.2%. In addition, the growth is 59.3% in experiment [13]; 99.4% in experiment [14]; 50.4% in [15]; 56.5% in [16]; -54.9% (active) in [17]; 21.3% in experiment [18]. Moreover, the growth in experiment [19] is -0.611% (active); in [20], 52.4%.

With `Oc1ccc(Br)cc1CN1CCN(Cc2ccc(Cl)cc2)CC1`, the growth was 91.1% in [1]; 93.1% in experiment [2]; 107% in experiment [3]; 88.5% in experiment [4]; 49.2% in experiment [5]; 64.2% in experiment [6]. In addition, the growth in experiment [7] was 92.9%; in experiment [8] it was 85.9%; in experiment [9] it was 51.5%; in experiment [10] it was 54%; in experiment [11], 50.7%; in experiment [12] it was 88.2%. Moreover, the growth was 83.3% in [13]; 97.7% in [14]; 67.8% in experiment [15]; 82.2% in experiment [16]; 73.1% in experiment [17]; 34.5% in experiment [18]. Moreover, the values for the growth in experiment [19] and in [20] were 22.2% and 64.9%, respectively.

Consider `CC12CC[C@H](O)C=C1/C(=N/O)CC1C2CCC2(C)C1CC[C@@H]2O` (stereo partly drawn), for which the growth in [1] was 103%; in [3], 80.1%; in experiment [5] it was 108%; in experiment [7], 100%; in experiment [8] it was 95.7%; in experiment [9], 79.2%. Besides, the growth is 94.3% in experiment [11]; 103% in experiment [12]; 95.5% in experiment [13]; 96.2% in [14]; 101% in [16]; 85.6% in experiment [18]. The growth in experiment [19] is 93.3%.

For the molecule `CCC(C)(C)O`, the growth was 111% in [1]; 104% in experiment [2]; 114% in [3]; 115% in experiment [4]; 97.4% in experiment [5]; 99.1% in [6]. The growth was 108% in experiment [7]; 107% in experiment [8]; 92.1% in experiment [9]; 100% in [10]; 98.5% in [11]; 108% in experiment [12]. The growth is 103% in experiment [13]; 90.1% in [14]; 111% in [15]; 110% in experiment [16]; 99.9% in [17]; 97.6% in experiment [18]. Also, the growth in experiment [19] was 111%; in [20], 105%.

`COc1c(O)c2c3c(c1OC)-c1ccccc1CC3N(C)CC2` (stereo not drawn): the growth in [1] is 102%; in experiment [2], 110%; in experiment [3] it was 100%; in experiment [4], 116%; in experiment [5], 96.3%; in experiment [6] it was 101%. Also, the growth in experiment [7] was 107%; in [8], 93.3%; in experiment [9], 82.4%; in [10], 100%; in experiment [11], 94.9%; in experiment [12], 117%. The growth in experiment [13] is 105%; in [14], 109%; in [15], 109%; in experiment [16], 99.7%; in [17] it was 117%; in experiment [18], 100%. The growth was 95.7% in experiment [19] and 100% in experiment [20].

In the case of `COc1ccc(NP2(=O)OCC(C)(N)CO2)cc1` (stereo not drawn), the growth is 92% in experiment [1]; 108% in [2]; 101% in [3]; 102% in experiment [4]; 106% in experiment [5]; 96.2% in experiment [6]. Besides, the growth in [7] was 100%; in experiment [8], 101%; in [9] it was 95.7%; in [10], 84.5%; in experiment [11], 99.9%; in [12] it was 114%. Further, the growth in [13] is 96.6%; in experiment [14], 102%; in experiment [15] it was 107%; in experiment [16] it was 98.2%; in experiment [17], 105%; in [18], 99.6%. The growth in experiment [19] is 98.8%; in [20] it was 91.8%.
